Experimental data reported in PubChem BioAssay (NCATS).
Records with an inconclusive call do not appear. Active and inactive are the calls of the source. The call rests on the fitted dose curve; in most records, active means well fitted cell-killing curve with a large enough effect; inconclusive means small, poorly fitted or top-dose-only effect; inactive means flat fitted curve, though single readings scatter.

Experiment: Cell Viability - LYMP2-023 (AID 975); further: nearly all actives have a fitted effect of over 55% in size;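 on activity change, negative = cytotoxicity: plate controls were DMSO only for no effect and 92 µM tetraoctylammonium bromide control for full effect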
Details: LYMP2-023 lymphoblastoid cell viability; series mostly up to 92.2 µM; activity change, negative = cytotoxicity: at the top concentration
Text: NIH Chemical Genomics Center [NCGC]
NIH Molecular Libraries Screening Centers Network [MLSCN]
National Institutes of Environmental Health Sciences [NIEHS]
National Toxicology Program [NTP]
We have developed a 1536-well cell-based assay for quantitative high throughput screening (qHTS) against a number of cell lines to determine in vitro cytotoxicity of small molecules. This particular assay uses a human lymphoblastoid cell line (LYMP2-023) purchased from Coriell Institute for Medical Research.
NCGC Assay Protocol Summary:
The CellTiter-Glo luminescent cell viability assay (Promega) is a homogeneous method to measure the number of viable cells in culture. The end point readout of this assay is based on quantitation of intracellular ATP, an indicator of metabolic activity, using the luciferase reaction. Luciferase catalyzes the oxidation of beetle Luciferin to oxyluciferin and light in the presence of ATP. The luminescent signal is proportional to amount of ATP present.
Using the CellTiter-Glo luminescent cell viability assay, the amount of cellular ATP was measured in the lymphoblastoid cell line with complete culture medium following compound treatment for 24 hours. The assay was performed in opaque white Kalypsys 1536-well plates. In the screen, tetraoctylammonium bromide was used as positive control. Library compounds were measured for their ability to cause acute toxicity in the cell line, as reflected by a decrease in intracellular ATP levels, in a concentration-dependent manner. […] AC50 values were determined from concentration-response data modeled with the standard Hill equation.
qHTS protocol for CellTiter Glo lymphoblastoid cellular assay
[Step] [Parameter] [Value] [Description]
1. Reagent; 5 uL; 2500 lymphoblastoid cells/well
2. Time; 5 hr; 37 C incubation
4. Controls; 23 nL; Tetraoctylammonium bromide 6.4pM to 92 uM
5. Time; 24 hr; 37 C incubation
6. Reagent; 5 uL; CellTiter Glo reagent
7. Time; 30 min; Room Temperature
8. Detection; Luminescence; Viewlux plate reader
Keywords: cell viability, cytotoxicity, lymphoblastoid cell line, luminescence, NTPHTS, NTPHTS_NCGC, NIEHS, DSSTox, MLSMR, MLSCN, NIH Roadmap, qHTS, NCGC
Potency means the concentration at half of the fitted maximal effect.

Row | SMILES | activity change, negative = cytotoxicity | Potency
1 | Cc1ccc2ccc3cccc4ccc1c2c34 | 0.94% (inactive) | 
2 | CC1=C(/C=C/C(C)=C/C=C/C(C)=C/C=O)C(C)(C)CCC1 |  | 50.1 µM (active)
3 | Cc1ccc(N)cc1[N+](=O)[O-] | -5.96% (inactive) | 
4 | C=CC(C)(O)CCCC(C)CCCC(C)CCCC(C)C (stereo not given) | -0.231% (inactive) | 
5 | Cc1cc2nc(N)sc2cc1C | -14.9% (inactive) | 
6 | C=CC(=O)OCCCCCCOC(=O)C=C |  | 39.8 µM (active)
7 | O=C1c2ccccc2C(=O)C1(O)O | -13% (inactive) | 
8 | c1cc2c3c(c1)ccc1cccc(c13)C2 | -13.8% (inactive) | 
9 | Oc1cc2c(cc1O)[C@H]1c3ccc(O)c(O)c3OC[C@@]1(O)C2 |  | 50.1 µM (active)
10 | Nc1ccc(-c2ccc(N)c(O)c2)cc1O | -24.6% (inactive) | 
11 | c1ccc(Nc2cccc3ccccc23)cc1 | 0.498% (inactive) | 
12 | CCCCC(CC)COP(=O)(OCC(CC)CCCC)OCC(CC)CCCC (stereo not given) | -6.48% (inactive) | 
13 | CC(=O)CC(=O)Nc1ccccc1 | 4.86% (inactive) | 
14 | c1ccncc1 | -4.01% (inactive) | 
15 | C1CCCNCC1 | 0.557% (inactive) | 
16 | c1ccc(SCCSc2ccccc2)cc1 | -4.64% (inactive) | 
17 | CCC(Cl)CC(Cl)C(Cl)C(Cl)C(Cl)C(C)Cl (stereo not given) | -2.4% (inactive) | 
18 | CCCC(=O)OC(=O)CCC | 0.697% (inactive) | 
19 | CCc1ccc(C(c2ccc(CC)cc2)C(Cl)Cl)cc1 | -13.4% (inactive) | 
20 | CCCCCCc1ccc(-c2ccc(C#N)cc2)cc1 | -5.96% (inactive) | 

Row | SMILES | activity change, negative = cytotoxicity | Potency
21 | NC(=O)Nc1nc2ccccc2[nH]1 | -1.15% (inactive) | 
22 | Nc1ccc(N)c(Cl)c1 | -0.363% (inactive) | 
23 | CC(C)(C)C(=O)C1C(=O)c2ccccc2C1=O | -19.8% (inactive) | 
24 | c1c[nH]cn1 | -3.71% (inactive) | 
25 | C/C(Cl)=C/CCl | -0.411% (inactive) | 
26 | c1ccc2c(c1)ccc1ccccc12 | -2.15% (inactive) | 
27 | O=C(O)c1cc(N=Nc2ccc([N+](=O)[O-])cc2)ccc1O | -19.6% (inactive) | 
28 | CCOC(=O)C1OC1c1ccccc1 (stereo not given) | 5.21% (inactive) | 
29 | c1ccc2ncccc2c1 | -4.5% (inactive) | 
30 | Nc1ccccc1O | -3.67% (inactive) | 
31 | CC(C)COC(=O)COc1cc(Cl)c(Cl)cc1Cl | 0.563% (inactive) | 
32 | O=[N+]([O-])c1ccccc1Nc1ccccc1 | 1.02% (inactive) | 
33 | Nc1cc(C(=O)O)c(O)c(S(=O)(=O)O)c1 | 4.04% (inactive) | 
34 | CN(C)c1ccc(Cc2ccc(N(C)C)cc2)cc1 | -3.26% (inactive) | 
35 | CCCCOC(=O)COc1ccc(Cl)cc1Cl | 2.11% (inactive) | 
36 | OC1CCCCC1 | -0.839% (inactive) | 
37 | CCCCC(CC)COC(=O)COc1ccc(Cl)cc1Cl (stereo not given) | 1.35% (inactive) | 
38 | O=C(O)c1ccc([N+](=O)[O-])cc1 | -0.619% (inactive) | 
39 | NC(=O)c1ccc([N+](=O)[O-])cc1 | -3.18% (inactive) | 
40 | O=C(O)/C=C/c1ccc(/C=C/C(=O)O)cc1 | -6.93% (inactive) | 
